Laboratory results reported in the supplement of paper PMC3342239.
Counter-ions that a name gives are not always drawn.

system: Saccharomyces cerevisiae; assay: fraction of cells in G1 phase (DNA content, flow cytometry); higher = more cells with unreplicated DNA (G1 delay); conditions: temperature: 30 C; YPD; JTY2953 pdr5 snq2 (sensitized); drug added to: cultures diluted from stationary phase; 6-7 h
Outline: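 Yeast (S. cerevisiae) in YPD at 30°C was treated with library drugs, and cells were then fixed in ethanol, stained with SYTOX Green and counted by flow cytometry over 10,000 events. Sensitized JTY2953 diluted 1∶200 from an overnight culture got a final 20 µg/ml and was fixed 6–7 h later; other runs dosed dividing JTY2953 (fixed at 6 h) or BY4741 (fixed at 4.33 h). G1 fraction means the Dean-Jett-Fox G1 peak area relative to the G1 and G2/M areas together.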

Structure (SMILES) | fraction of cells in G1 phase
COCCc1ccc(OCC(O)CNC(C)C)cc1 (stereo not drawn) [Metoprolol tartrate] (74.8023 µM) | 0.491
NC[C@H]1CC[C@H](C(=O)O)CC1 [Tranexamic acid] (127.226 µM) | 0.504
CCC(=O)O[C@]1(C(=O)CCl)[C@@H](C)C[C@H]2[C@@H]3CCC4=CC(=O)C=C[C@]4(C)[C@@]3(F)[C@@H](O)C[C@@]21C [Clobetasol propionate] (42.8282 µM) | 0.526
C=C1C[C@H]2[C@@H]3C=C(C)C4=CC(=O)CC[C@]4(C)[C@H]3CC[C@]2(C)[C@@]1(OC(C)=O)C(C)=O [Melengestrol acetate] (50.4374 µM) | 0.569
CCN[C@H]1C[C@H](C)S(=O)(=O)c2sc(S(N)(=O)=O)cc21 [Dorzolamide] (61.6443 µM) | 0.499
CCCCC[C@H](O)/C=C/[C@H]1[C@H](O)CC(=O)[C@@H]1CCCCCCC(=O)O [Alprostadil] (56.4189 µM) | 0.447
OCc1cc(C(O)CNCCCCCCOCCCCc2ccccc2)ccc1O (stereo not drawn) [Salmeterol] (48.1257 µM) | 0.472
COc1ccccc1O [Guaiacol] (161.108 µM) | 0.531
N[C@@H](Cc1cc(I)c(Oc2cc(I)c(O)c(I)c2)c(I)c1)C(=O)O (25.7441 µM) | 0.486
COc1cc(Cc2cnc(N)nc2N)cc(OC)c1OC [Trimethoprim] (68.8884 µM) | 0.486
CC(=O)O[C@]1(C(C)=O)CC[C@H]2[C@@H]3C=C(Cl)C4=CC(=O)[C@@H]5C[C@@H]5[C@]4(C)[C@H]3CC[C@@]21C [Cyproterone acetate] (47.9675 µM) | 0.597
CC1=C(/C=C/C(C)=C/C=C/C(C)=C/C(=O)O)C(C)(C)CCC1 [Retinoic acid] (66.5679 µM) | 0.524
Cn1c(=O)c2c(ncn2CC2OCCO2)n(C)c1=O [Doxofylline] (75.1149 µM) | 0.465
CC(=O)[C@H]1CC[C@H]2[C@@H]3CC=C4C[C@@H](O)CC[C@]4(C)[C@H]3CC[C@]12C [Pregnenolone] (63.1936 µM) | 0.586
O=C(O)c1cc(/N=N/c2ccc(S(=O)(=O)Nc3ccccn3)cc2)ccc1O [Sulfasalazine] (50.2008 µM) | 0.517
CCCCNc1cc(C(=O)O)cc(S(N)(=O)=O)c1Oc1ccccc1 [Bumetanide] (54.8812 µM) | 0.566
NS(=O)(=O)c1cc2c(cc1Cl)NC(C(Cl)Cl)NS2(=O)=O (stereo not drawn) [Trichloromethiazide] (52.5406 µM) | 0.494
CC(=O)O[C@H]1C(=O)[C@@]2(C)[C@H]([C@H](OC(=O)c3ccccc3)[C@]3(O)C[C@H](OC(=O)[C@H](O)[C@@H](NC(=O)c4ccccc4)c4ccccc4)C(C)=C1C3(C)C)[C@]1(OC(C)=O)CO[C@@H]1C[C@@H]2O [Taxol] (23.4212 µM) | 0.481
C[N+]1(C)[C@@H]2CC(OC(=O)C(O)(c3cccs3)c3cccs3)C[C@H]1[C@@H]1O[C@@H]12 (stereo partly drawn) [Tiotropium Br] (42.3349 µM) | 0.481

Structure (SMILES) | fraction of cells in G1 phase
O=C(O[C@@H]1C[C@@H]2C[C@H]3C[C@H](C1)N2CC3=O)c1c[nH]c2ccccc12 [Dolasetron] (61.6555 µM) | 0.494
CCCOc1ccccc1-c1nc2[nH]nnc2c(=O)[nH]1 [Zaprinast] (73.7243 µM) | 0.482
COc1cc(-c2ccc(=O)[nH]n2)ccc1OC(F)F [Zardaverine] (74.5651 µM) | 0.566
CCCCc1ncc(/C=C(\Cc2cccs2)C(=O)O)n1Cc1ccc(C(=O)O)cc1 [Eprosartan] (47.1117 µM) | 0.493
CC[C@]1(O)C[C@@H]2CN(CCc3c([nH]c4ccccc34)[C@@](C(=O)OC)(c3cc4c(cc3OC)N(C)[C@H]3[C@@](O)(C(N)=O)[C@H](O)[C@]5(CC)C=CCN6CC[C@]43[C@@H]65)C2)C1 [Vindesine] (26.5271 µM) | 0.478
COc1ccc(C(=O)NCc2ccc(OCCN(C)C)cc2)cc1OC [Itopride HCl] (55.7972 µM) | 0.501
C[C@]12CC[C@@H]3c4ccc(O)cc4CC[C@H]3[C@@H]1CCC2=O [Estrone] (73.9714 µM) | 0.508
Nc1nc2ccc(OC(F)(F)F)cc2s1 [Riluzole HCl] (85.3967 µM) | 0.551
CC(C)NCC(O)c1ccc(NS(C)(=O)=O)cc1 (stereo not drawn) [Sotalol HCl] (73.4298 µM) | 0.535
NC1CCN(c2nc3c(cc2F)c(=O)c(C(=O)O)cn3-c2ccc(F)cc2F)C1 (stereo not drawn) [Tosufloxacin] (49.4619 µM) | 0.428
NC[C@H]1O[C@H](O[C@H]2[C@H](O)[C@@H](O[C@H]3O[C@H](CO)[C@@H](O)[C@H](N)[C@H]3O)[C@H](N)C[C@@H]2N)[C@H](N)C[C@@H]1O [Tobramycin (free base)] (42.7786 µM) | 0.469
CCC1=C(C)CN(C(=O)NCCc2ccc(S(=O)(=O)NC(=O)N[C@H]3CC[C@H](C)CC3)cc2)C1=O [Glimepiride] (40.7642 µM) | 0.481
CC(C)Nc1cccnc1N1CCN(C(=O)c2cc3cc(NS(C)(=O)=O)ccc3[nH]2)CC1 [Delavirdine mesylate] (43.8048 µM) | 0.487
CC(C)OC(=O)CCC/C=C\C[C@@H]1[C@@H](CC[C@@H](O)CCc2ccccc2)[C@H](O)C[C@@H]1O [Latanoprost] (46.2315 µM) | 0.528
Cc1cn([C@H]2C[C@H](N=[N+]=[N-])[C@@H](CO)O2)c(=O)[nH]c1=O [3'-azido-3'-deoxythymidine] (74.8374 µM) | 0.488
C=C1/C(=C\C=C2/CCC[C@]3(C)[C@@H]([C@H](C)CCCC(C)(C)O)CC[C@@H]23)C[C@@H](O)C[C@@H]1O [Calcitriol] (48.0019 µM) | 0.565
CNS(=O)(=O)Cc1ccc2[nH]cc(CCN(C)C)c2c1 [Sumatriptan Succinate] (48.368 µM) | 0.457
CC(C)[C@H]1CC[C@H](C(=O)N[C@H](Cc2ccccc2)C(=O)O)CC1 [nateglinide] (63.0056 µM) | 0.489
Cc1ccc(N(CC2=NCCN2)c2cccc(O)c2)cc1 [PhentolamineHCl] (62.9327 µM) | 0.505
